From PubChem BioAssay (NCI)
Compounds without any hit were thinned out: in the full panel of roughly 83,000, 20% have a hit.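 Cells were grown in 96-well plates and exposed to the test compound at a single concentration for 48 hours; results are reported as percent growth, with values below 10 considered active.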 Active and inactive are the calls of the source.

Experiments:
Experiment in all cases: NCI-60 one-dose screen, 48 h (100 = growth as untreated, 0 = no growth, -100 = all killed)
Settings in all cases: 10 µM unless noted
DU-145 prostate = system: DU-145 prostate
K-562 leukemia = system: K-562 leukemia
MALME-3M melanoma = system: MALME-3M melanoma
MDA-MB-231 breast = system: MDA-MB-231 breast
RXF 393 renal = system: RXF 393 renal
SF-268 CNS = system: SF-268 CNS
SF-295 CNS = system: SF-295 CNS
SF-539 CNS = system: SF-539 CNS
UACC-257 melanoma = system: UACC-257 melanoma
M14 melanoma = system: M14 melanoma
HCT-15 colon = system: HCT-15 colon
HT29 colon = system: HT29 colon
SNB-75 CNS = system: SNB-75 CNS
SNB-19 CNS = system: SNB-19 CNS
U251 CNS = system: U251 CNS
PC-3 prostate = system: PC-3 prostate
SK-MEL-5 melanoma = system: SK-MEL-5 melanoma
UACC-62 melanoma = system: UACC-62 melanoma
LOX IMVI melanoma = system: LOX IMVI melanoma
SK-MEL-28 melanoma = system: SK-MEL-28 melanoma

Measured: growth

CCOC(=O)c1cc(C(=O)c2cc(OC)cc(OC)c2)n2ccccc12
inactive: DU-145 prostate 53.8% | K-562 leukemia 15.8% | MALME-3M melanoma 31.8% | MDA-MB-231 breast 55.8% | RXF 393 renal 49.6% | SF-268 CNS 46.8% | SF-295 CNS 26.1% | SF-539 CNS 44.8% | UACC-257 melanoma 43.9% | HCT-15 colon 25.6% | HT29 colon 10.1% | SNB-75 CNS 20.5% | SNB-19 CNS 41.7% | U251 CNS 38.6% | PC-3 prostate 40.4% | SK-MEL-5 melanoma 27.4% | UACC-62 melanoma 30.9% | LOX IMVI melanoma 38.1% | SK-MEL-28 melanoma 67.3%
active: M14 melanoma 3.55%

FC(F)(F)c1cc(N2CCCCC2)nc(NCCCNc2ccnc3cc(Cl)ccc23)n1
inactive: DU-145 prostate 81.8% | K-562 leukemia 11.2% | MALME-3M melanoma 72.7% | MDA-MB-231 breast 87.9% | RXF 393 renal 59.7% | SF-268 CNS 70.3% | SF-295 CNS 51.1% | SF-539 CNS 74.8% | UACC-257 melanoma 53.3% | M14 melanoma 70.9% | HCT-15 colon 53.2% | HT29 colon 26.8% | SNB-75 CNS 71.9% | SNB-19 CNS 82.2% | U251 CNS 67.4% | PC-3 prostate 45.4% | SK-MEL-5 melanoma 27.1% | UACC-62 melanoma 61.9% | LOX IMVI melanoma 65.8% | SK-MEL-28 melanoma 76.7%

C#CCOc1ccc(C2=NN(C)C3N=C(Cl)c4ncn(C)c4N23)cc1OCC#C (stereo not given)
inactive: DU-145 prostate 104% | K-562 leukemia 93.5% | MALME-3M melanoma 112% | MDA-MB-231 breast 95.9% | RXF 393 renal 82.7% | SF-268 CNS 105% | SF-295 CNS 94.3% | SF-539 CNS 90% | UACC-257 melanoma 97.2% | M14 melanoma 104% | HCT-15 colon 92.1% | HT29 colon 103% | SNB-75 CNS 97.6% | SNB-19 CNS 103% | U251 CNS 98.7% | PC-3 prostate 91.1% | SK-MEL-5 melanoma 86.1% | UACC-62 melanoma 84.3% | LOX IMVI melanoma 89.2% | SK-MEL-28 melanoma 96.5%

O=C(Nc1cccc(Cn2c(=O)[nH]c3ccc(Oc4ncccn4)cc3c2=O)c1)c1cccc(Cl)c1
inactive: DU-145 prostate 56.5% | K-562 leukemia 27.1% | MALME-3M melanoma 79.5% | MDA-MB-231 breast 72.6% | RXF 393 renal 81.1% | SF-268 CNS 55.6% | SF-295 CNS 45.5% | SF-539 CNS 71.3% | UACC-257 melanoma 44% | M14 melanoma 70% | HCT-15 colon 61.3% | HT29 colon 54.8% | SNB-75 CNS 82.2% | SNB-19 CNS 65.3% | U251 CNS 61.9% | PC-3 prostate 50.3% | SK-MEL-5 melanoma 11.4% | UACC-62 melanoma 52.1% | LOX IMVI melanoma 71.4% | SK-MEL-28 melanoma 78.8%

CCOC(=O)C1=CCC(n2cc(F)c(=O)[nH]c2=O)O1 (stereo not given)
inactive: DU-145 prostate 97.6% | K-562 leukemia 108% | MALME-3M melanoma 112% | MDA-MB-231 breast 115% | RXF 393 renal 171% | SF-268 CNS 101% | SF-295 CNS 114% | SF-539 CNS 100% | UACC-257 melanoma 99.7% | M14 melanoma 97.8% | HCT-15 colon 104% | HT29 colon 105% | SNB-75 CNS 121% | SNB-19 CNS 108% | U251 CNS 95.6% | PC-3 prostate 102% | SK-MEL-5 melanoma 104% | UACC-62 melanoma 108% | LOX IMVI melanoma 94.7% | SK-MEL-28 melanoma 114%

CN1CCN(Cc2ccc(NC(=O)c3cncc(C#Cc4cnc(N)c5ccc(C#N)cc45)c3)cc2C(F)(F)F)CC1
inactive: SF-295 CNS 38.8% | SNB-19 CNS 25.8% | PC-3 prostate 27.4%
active: DU-145 prostate -7.64% | K-562 leukemia 0.252% | MALME-3M melanoma -72.6% | MDA-MB-231 breast -81.7% | RXF 393 renal -90.7% | SF-268 CNS -69.4% | SF-539 CNS -57.6% | UACC-257 melanoma 6.11% | M14 melanoma -83.9% | HCT-15 colon -82.4% | HT29 colon -32.4% | SNB-75 CNS -20% | U251 CNS 3.03% | SK-MEL-5 melanoma -93.2% | UACC-62 melanoma -51.8% | LOX IMVI melanoma -95.8% | SK-MEL-28 melanoma -81%

CNC1=C([N+](=O)[O-])C(c2ccc(OC)cc2)C(C#N)=C(c2ccc[nH]2)O1 (stereo not given)
inactive: DU-145 prostate 107% | K-562 leukemia 95.7% | MALME-3M melanoma 97.9% | MDA-MB-231 breast 104% | RXF 393 renal 113% | SF-268 CNS 103% | SF-295 CNS 101% | SF-539 CNS 99.2% | UACC-257 melanoma 106% | M14 melanoma 104% | HCT-15 colon 106% | HT29 colon 107% | SNB-75 CNS 88.6% | SNB-19 CNS 97% | U251 CNS 101% | PC-3 prostate 97.1% | SK-MEL-5 melanoma 98.2% | UACC-62 melanoma 91.8% | LOX IMVI melanoma 99% | SK-MEL-28 melanoma 108%

CCN1C(=O)N(CC)C2C1NC(=S)N2/N=C/C=C/c1cccs1 (stereo not given)
active: RXF 393 renal -5.1% | SF-539 CNS -16% | HT29 colon 5.58% | SNB-75 CNS 1.94%
inactive: DU-145 prostate 23% | K-562 leukemia 11.2% | MALME-3M melanoma 45.5% | MDA-MB-231 breast 26.6% | SF-268 CNS 66.2% | SF-295 CNS 16.2% | UACC-257 melanoma 63.1% | M14 melanoma 12.3% | HCT-15 colon 15.5% | SNB-19 CNS 27% | U251 CNS 18.4% | PC-3 prostate 35.2% | SK-MEL-5 melanoma 23.4% | UACC-62 melanoma 24.5% | LOX IMVI melanoma 26.7% | SK-MEL-28 melanoma 49.2%

COc1cccc2cc(N(C)c3nc(C)nc4c3CCC4)ccc12
active: DU-145 prostate 5.3% | SF-539 CNS -0.597% | M14 melanoma 6.91% | HCT-15 colon 8.06% | HT29 colon 2.44% | U251 CNS 5.05% | PC-3 prostate 9.9% | SK-MEL-5 melanoma -35.5%
inactive: K-562 leukemia 10.4% | MALME-3M melanoma 57.4% | MDA-MB-231 breast 24.8% | RXF 393 renal 44% | SF-268 CNS 25.9% | SF-295 CNS 15.3% | UACC-257 melanoma 59.1% | SNB-75 CNS 30.5% | SNB-19 CNS 30.4% | UACC-62 melanoma 20.3% | LOX IMVI melanoma 19.3% | SK-MEL-28 melanoma 70.7%

O=C1c2c(c3c4cccnc4[nH]c3c3ccc4ccccc4c23)C(=O)N1O
inactive: DU-145 prostate 54.8% | K-562 leukemia 29.7% | MALME-3M melanoma 63.1% | MDA-MB-231 breast 85.9% | RXF 393 renal 47.9% | SF-268 CNS 37.6% | SF-295 CNS 91.8% | SF-539 CNS 39.6% | UACC-257 melanoma 76.4% | M14 melanoma 49% | HCT-15 colon 69% | HT29 colon 27.9% | SNB-75 CNS 101% | SNB-19 CNS 29.7% | U251 CNS 15.2% | PC-3 prostate 43.1% | SK-MEL-5 melanoma 23.2% | UACC-62 melanoma 24.4% | SK-MEL-28 melanoma 46.1%
active: LOX IMVI melanoma -31.5%

COc1ccc(NC(=O)CSc2oc(-c3ccccc3)nc2S(=O)(=O)c2ccc(Cl)cc2)c(OC)c1
active: SF-539 CNS 0.354% | SNB-75 CNS -1.47%
inactive: DU-145 prostate 83.1% | K-562 leukemia 67.4% | MALME-3M melanoma 57.6% | MDA-MB-231 breast 47.5% | RXF 393 renal 16.3% | SF-268 CNS 47.1% | SF-295 CNS 53.6% | UACC-257 melanoma 40.7% | M14 melanoma 77.3% | HCT-15 colon 73.7% | HT29 colon 70.3% | SNB-19 CNS 55.4% | U251 CNS 50.6% | PC-3 prostate 61% | SK-MEL-5 melanoma 66.3% | UACC-62 melanoma 41.4% | LOX IMVI melanoma 76.1% | SK-MEL-28 melanoma 67.1%

CC1=NC(=S)NC(c2ccccc2)/C1=C1/CC(c2ccccc2O)NN1 (stereo not given)
inactive: DU-145 prostate 101% | K-562 leukemia 99.4% | MALME-3M melanoma 97.9% | MDA-MB-231 breast 94.8% | RXF 393 renal 103% | SF-268 CNS 93.3% | SF-295 CNS 100% | SF-539 CNS 93.4% | UACC-257 melanoma 107% | M14 melanoma 97.3% | HCT-15 colon 97.3% | HT29 colon 105% | SNB-75 CNS 80.7% | SNB-19 CNS 94.2% | U251 CNS 103% | PC-3 prostate 95% | SK-MEL-5 melanoma 102% | UACC-62 melanoma 97.8% | LOX IMVI melanoma 101% | SK-MEL-28 melanoma 104%

CCOC(=O)c1c(C)nc2c(c1N)C(=O)C(=O)N2CCc1ccc(OC)c(OC)c1
inactive: DU-145 prostate 89.7% | K-562 leukemia 25.6% | MALME-3M melanoma 79.1% | MDA-MB-231 breast 80.4% | RXF 393 renal 83.8% | SF-268 CNS 78.7% | SF-295 CNS 63.3% | SF-539 CNS 70% | UACC-257 melanoma 46.8% | M14 melanoma 70.6% | HCT-15 colon 33.3% | HT29 colon 39.6% | SNB-75 CNS 67% | SNB-19 CNS 84.8% | U251 CNS 57.7% | PC-3 prostate 58.9% | SK-MEL-5 melanoma 44.9% | UACC-62 melanoma 64.8% | LOX IMVI melanoma 76.9% | SK-MEL-28 melanoma 80.9%

COc1cc(/C=C/c2cc(/C=C/c3ccc(O)c(OC)c3)n(C(=O)Nc3ccc(C)cc3C)n2)ccc1O
inactive: MDA-MB-231 breast 10.2%
active: DU-145 prostate -26.6% | K-562 leukemia -7.18% | MALME-3M melanoma -21.7% | RXF 393 renal -67.3% | SF-268 CNS 3.8% | SF-295 CNS -51% | SF-539 CNS -19.6% | UACC-257 melanoma -21.4% | M14 melanoma -38.1% | HCT-15 colon 3.84% | HT29 colon -38.5% | SNB-75 CNS -30.5% | SNB-19 CNS 2.45% | U251 CNS -12.3% | PC-3 prostate -10.8% | SK-MEL-5 melanoma -83.4% | UACC-62 melanoma -48.5% | LOX IMVI melanoma -29.8% | SK-MEL-28 melanoma 5.57%

Cc1ccc(Nc2oc(-c3ccccc3)nc2[P+](c2ccccc2)(c2ccccc2)c2ccccc2)cc1
active: DU-145 prostate -19.4% | K-562 leukemia 0.645% | MALME-3M melanoma -61.6% | MDA-MB-231 breast -83.5% | RXF 393 renal -69.1% | SF-295 CNS -85.5% | SF-539 CNS -60.7% | UACC-257 melanoma -42.5% | M14 melanoma -76.2% | HCT-15 colon -34.4% | HT29 colon -28.1% | SNB-75 CNS -2.21% | SNB-19 CNS 0.303% | U251 CNS -58% | PC-3 prostate -21.1% | SK-MEL-5 melanoma -99.7% | UACC-62 melanoma -35.4% | LOX IMVI melanoma -100% | SK-MEL-28 melanoma 1.52%
inactive: SF-268 CNS 10.6%
